Results as given in PubChem BioAssay AID1345085 (National Center for Advancing Translational Sciences (NCATS), 2018).
Records with an inconclusive call do not appear. A number with no mark means an inactive call. Active and inactive are the calls of the source. The call rests on the fitted dose curve; in most records, active means well fitted cell-killing curve with a large enough effect; inconclusive means small, poorly fitted or top-dose-only effect, or effect the other way; inactive means no such curve, though single readings can be large or run the other way.

Each compound was assayed on Tov-21-G (assay: Confirmatory qHTS for gynecologic anti-cancer compounds from libraries of approved drugs and bioactive compounds). Settings: gynecologic cancer cell panel viability, ATPlite luminescence, 48 h; series mostly up to 57.7 µM; activity change, negative = viability loss: at the top concentration.
Summary of the method: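 Cells (1,000/well) were plated, left 16 h at 37 C/5% CO2, then given compound at 11 concentrations (1:3) from 57.5 uM to 0.977 nM for 48 h. ATPlite luminescence after 15 min at room temperature gave IC50 values.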
Further: nearly all actives have a fitted effect of over 55% in size.
On the % scale 0 is the no-effect control and ±100 the full control effect; potency means the concentration at half of the fitted maximal effect.

| SMILES | Potency | activity change, negative = viability loss [%] |
| --- | --- | --- |
| COc1cccc2c1C(=O)c1c(O)c3c(c(O)c1C2=O)C[C@@](O)(C(=O)CO)C[C@@H]3O[C@H]1C[C@H](N)[C@H](O)[C@H](C)O1 | 2.43 µM (active) | – |
| CCC1=CC2CN(C1)Cc1c([nH]c3ccccc13)[C@@](C(=O)OC)(c1cc3c(cc1OC)N(C)[C@H]1[C@@](O)(C(=O)OC)[C@H](OC(C)=O)[C@]4(CC)C=CCN5CC[C@]31[C@@H]54)C2 (some centres not stated) | 2.37 µM (active) | – |
| COc1cc(Nc2ncc(F)c(Nc3ccc4c(n3)N(COP(=O)(O)O)C(=O)C(C)(C)O4)n2)cc(OC)c1OC | 1.37 µM (active) | – |
| CC[C@@]1(O)C(=O)OCc2c1cc1n(c2=O)Cc2c-1nc1ccccc1c2/C=N/OC(C)(C)C | 0.611 µM (active) | – |
| O=c1cc(CN2CCOCC2)occ1OCCCCCSc1ccnc2cc(C(F)(F)F)ccc12 | – | -17.4 |
| Nc1ccc(-c2ccc3ncc4ccc(=O)n(-c5cccc(C(F)(F)F)c5)c4c3c2)cn1 | 3.43 µM (active) | – |
| CN(Cc1cnc2nc(N)nc(N)c2n1)c1ccc(C(=O)N[C@@H](CCC(=O)O)C(=O)O)cc1 | – | -25.3 |
| CC(C)n1c(/C=C/[C@@H](O)C[C@@H](O)CC(=O)O)c(-c2ccc(F)cc2)c2ccccc21 | – | -20.4 |
| CN1CCN(CCOc2cc(OC3CCOCC3)c3c(Nc4c(Cl)ccc5c4OCO5)ncnc3c2)CC1 | 0.243 µM (active) | – |
| OC[C@H]1O[C@@H](n2cnc3c(=S)nc[nH]c32)[C@H](O)[C@@H]1O | – | -22.2 |
| CC(C)CC(=O)Nc1n[nH]c2c1CN(C(=O)C1CCN(C)CC1)C2(C)C | 3.85 µM (active) | – |
| CC(=O)NCC(=O)N1C2CCC1c1cc(Nc3ncc(C(F)(F)F)c(NC4CCC4)n3)ccc12 (configuration not stated) | 3.06 µM (active) | – |
| NCCOc1cc(C(=O)Nc2cc(OCCN)c3ccccc3n2)nc(C(=O)Nc2cc(OCCN)c3ccccc3n2)c1 | 24.3 µM (active) | – |
| Nc1nc(Cl)nc2c1ncn2C1OC(CO)C(O)C1F (configuration not stated) | 3.43 µM (active) | – |
| CCN1CCN(Cc2ccc(-c3cc4c(NC(C)c5ccccc5)ncnc4[nH]3)cc2)CC1 (configuration not stated) | 1.72 µM (active) | – |
| CCCC(Nc1nc(-c2ccc(NC(=O)NCC)c(OC)c2)ncc1C)c1cccnc1 (configuration not stated) | 0.0306 µM (active) | – |

| SMILES | Potency | activity change, negative = viability loss [%] |
| --- | --- | --- |
| CCc1cccc(CC)c1NC(=O)N1Cc2[nH]nc(NC(=O)c3ccc(N4CCN(C)CC4)cc3)c2C1 | 2.73 µM (active) | – |
| Cc1cncc2cccc(S(=O)(=O)N3CCCN(C(=O)CN)C[C@@H]3C)c12 | – | -18.6 |
| COC(C(=O)N1Cc2[nH]nc(NC(=O)c3ccc(N4CCN(C)CC4)cc3)c2C1)c1ccccc1 (configuration not stated) | 1.37 µM (active) | – |
| COc1cc2c(NC3CCN(C(C)C)CC3)nc(C3CCCCC3)nc2cc1OCCCN1CCCC1 | 10.9 µM (active) | – |
| COc1ccc(-c2ccc3c(N4CCOCC4C)nc(N4CCOCC4C)nc3n2)cc1CO (configuration not stated) | – | -33.8 |
| CC(C)C[C@H](NC(=O)[C@H](Cc1ccccc1)NC(=O)c1cnccn1)B(O)O | 0.0968 µM (active) | – |
| CNC1CCC(N(Cc2cccc(-c3ccncc3)c2)C(=O)c2sc3ccccc3c2Cl)CC1 (configuration not stated) | 19.3 µM (active) | – |
| Cc1cc(CN2CCN(c3c(Br)cnc4nc(-c5ccc(N6CCN(C)CC6)cc5)[nH]c34)CC2)no1 | 24.3 µM (active) | – |
| NS(=O)(=O)OC[C@@H]1C[C@@H](n2ccc3c(N[C@H]4CCc5ccccc54)ncnc32)C[C@@H]1O | 1.72 µM (active) | – |
| Cc1cnc(Nc2ccc(OCCN3CCCC3)cc2)nc1Nc1cccc(S(=O)(=O)NC(C)(C)C)c1 | 1.72 µM (active) | – |
| CN(C[C@@H]1COCCO1)S(=O)(=O)Nc1ccc2ccc3ncc(-c4cnn(C)c4)cc3c(=O)c2c1 | 17.2 µM (active) | – |
| COCCOc1nc(-c2ccc(Cl)c(Cl)c2)n(-c2ccc(NC(=O)CCl)cc2)n1 | 1.72 µM (active) | – |
| COc1cc(F)c(F)c(Nc2ccc(I)cc2F)c1NS(=O)(=O)C1(CC(O)CO)CC1 (configuration not stated) | 13.7 µM (active) | – |
| O=C(NOC[C@H](O)CO)c1ccc(F)c(F)c1Nc1ccc(I)cc1F | 1.72 µM (active) | – |
| Cc1cc(SCc2sc(-c3ccc(C(F)(F)F)cc3)nc2C)ccc1OCC(=O)O | – | 1.34 |
| COc1cccc2c1C(=O)c1c(O)c3c(c(O)c1C2=O)C[C@@](O)(C(=O)CO)C[C@@H]3O[C@H]1C[C@H](N)[C@H](O[C@@H]2CCCCO2)[C@H](C)O1 | 8.63 µM (active) | – |
